Here are results for 40 sequences from the supplement of paper PMC10681739.

The assay concerns the target T1, ETS1 (UniProt P14921).
T1 sequence: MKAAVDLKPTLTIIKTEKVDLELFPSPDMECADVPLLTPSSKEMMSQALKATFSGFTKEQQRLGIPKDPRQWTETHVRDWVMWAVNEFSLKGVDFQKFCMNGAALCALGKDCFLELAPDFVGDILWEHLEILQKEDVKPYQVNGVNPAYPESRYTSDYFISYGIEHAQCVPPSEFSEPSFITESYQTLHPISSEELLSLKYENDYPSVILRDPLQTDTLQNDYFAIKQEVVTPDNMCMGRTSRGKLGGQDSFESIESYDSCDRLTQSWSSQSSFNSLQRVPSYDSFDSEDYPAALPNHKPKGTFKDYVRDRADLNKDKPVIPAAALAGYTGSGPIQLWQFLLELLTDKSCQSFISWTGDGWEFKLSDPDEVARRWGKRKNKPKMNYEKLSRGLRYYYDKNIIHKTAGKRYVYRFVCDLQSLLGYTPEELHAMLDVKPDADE
Nature of the assay: ETS1 binding intensity (PBM fluorescence), ETS1 alone (arbitrary fluorescence units); higher = stronger binding. The settings on record: ETS1 concentration 1 nM; RUNX1 concentration 0 nM.
For GCCCCCATGCTTCCTGTTGTGGGAGATGAAGTGTGG, the ETS1 binding intensity stood at 1710.

Regarding CATGGTGGTGACGCAGGATGTGGTGGTGGTGTAGAA, the ETS1 binding intensity amounted to 2600.

In turn, CGCCTGCCCCACTTCCGCCCGGACCCGCAGCCCCTA showed an ETS1 binding intensity of 2450.

CTTCTGAGAGGAGGATGTGGTCAGATACCTACAAAT had an ETS1 binding intensity of 1030.

In turn, CTACGACTTCCGTGATGCCTTGCGGTTGCTGTAGCC showed an ETS1 binding intensity of 524.

GTGTTTCCTCTTTGTTTTGGGGCTGTGGTTGCCACA showed an ETS1 binding intensity of 414.

In turn, GTAAATAAAGAGGAAGTCCCTATGCGGGGGATGGGG returned an ETS1 binding intensity of 1910.

TCTGGGACAGGAAAGACTTGTGGTTACTGCTGTTGA had an ETS1 binding intensity of 808.

With ACTTGACTTCCTGTGGGGTGTGTGGTGTCTGCACTT, the ETS1 binding intensity is 940.

As to TGCTCAGAAGGGCATCCGGTTGCGGAGAAGGTACAC, the ETS1 binding intensity was determined as 2130.

As to GGCGGCTTCCGGGATCTGCCTGGCGGTTGCTTTGTC, the ETS1 binding intensity amounted to 568.

For the sequence CCTACACTTCCCAGAGAACCTAGCGGTTACGCCAAC, the ETS1 binding intensity worked out at 401.

Consider GCAACGGAGTCCGGAAGAACCACAGAGACGCGGCTC, for which the ETS1 binding intensity is 789.

Regarding GGGCGGGTCAGCGGAAGTGAGGGCGGTTGAGGCTGG, the ETS1 binding intensity was 4740.

As for CACCTCAGCTTCCTGTGTAGCTGGGACCACAGGCAT, the ETS1 binding intensity amounted to 687.

For AGACGGGACCGGAAGCCGGGCCGCAGGCGGCCGGGC, the ETS1 binding intensity is 5400.

Consider AACCCACCGGATGGAAGCTGCCACTCAGCCGCAGGA, for which the ETS1 binding intensity is 1100.

With ATGCTAGAAAGCAGGAAGCCACAGACACGCCCCAAC, the ETS1 binding intensity worked out at 1180.

GCCACACAGGCAGGAAAGCCACAGCCCACGTCTCCG yielded an ETS1 binding intensity of 471.

For CGCCGCTCAACTTCCGGCAACCACAGCTCTCTCTGA, the ETS1 binding intensity amounted to 1830.

For the sequence ACCCCAGGTACCGGAAGACCACAATTCCCAGGAGTC, the ETS1 binding intensity came to 2220.

CGGGAACACCCACTTCCGCCACAGACCTGCTCAAAA registered an ETS1 binding intensity of 1400.

The sequence AGGAGCCGGAAGTCCCGCCCACGCACCCCCCGCAGG displayed an ETS1 binding intensity of 5260.

As to AGGTTTTGAAAGAGGAAACCACATACCCGAAAACCA, the ETS1 binding intensity was found to be 1120.

GCCCAGTTCTCGCATCCGGTCTGCGGCGCGCTCGGG came in with an ETS1 binding intensity of 4380.

On to AACATCCGGTTCCCGGTTCTGCCCCCTACCGCAGCT, for which the ETS1 binding intensity turned out to be 3190.

Turning to AGACCCGGAAATGGTGGGTGTTTCTTGCAACCACGG, the ETS1 binding intensity stood at 1810.

Sequence AACAGCACACAGGAAGTTACCGCTGAAGCAAAGGAG had an ETS1 binding intensity of 2750.

In turn, CCAGCCCAGGAAACAAGGAACCCCAAAGCCACAGGA yielded an ETS1 binding intensity of 392.

For GGAGAGTTGACTTCCGGCGGCTTGTGGGAGTGCTGG, the ETS1 binding intensity worked out at 2740.

The sequence GCCTCCTCCCATTTCCTCCATGTGGTCAATCCAGTT registered an ETS1 binding intensity of 459.

Take GTTGTCTTGCCCAAAGGAAGTGGTTACTAGACCAGA: the ETS1 binding intensity came to 1770.

Consider TAGACTAACAGGGGAGGAAGTGGGTTGCAAGCCGTG, for which the ETS1 binding intensity was 2030.

On to AAAAGGCACCAGGAAATGACAGCACCGCAGCACGCC, for which the ETS1 binding intensity turned out to be 1290.

As for TTGCTCCCGGAAGCCCCGCCCGACCGCGGCTCCTGA, the ETS1 binding intensity is 999.

Sequence CCCAATTTCCTTTGCTCTGCTGTCTGCCAACCGCAA came in with an ETS1 binding intensity of 418.

GGCAACCTGAGCTTCCGTGTAAAACCACAGTGTGAC registered an ETS1 binding intensity of 372.

CCACCCTCCGTCCGGCCGCGACCGCGAGGAGGAAGA yielded an ETS1 binding intensity of 948.

Regarding ACAGATCCAAGGAAGCATATCCCGCAAGCAACTGTT, the ETS1 binding intensity came out at 460.

As for CAAAGTGATGGGGGAAATGGTTGTGGTTTTGGGTGG, the ETS1 binding intensity stood at 553.
